# Source: PubChem BioAssay
# Inconclusive results are not listed. Calls of active or inactive are those of the source.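 How the source made its calls, unless noted: active means binding below the plate cutoff, the plate median minus 3 SD, with a reading above zero; inconclusive means below the plate cutoff but reading exactly zero; inactive means the rest.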
# Columns and labels:
# [1] = yeast TOR pathway RPL19A-GFP modulators, primary screen, cell-based, S. cerevisiae, multiplex flow cytometry (AID 1862; in the data active means percent of DMSO control GFP below about 86%;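 further: lower values mimic rapamycin by blocking the RPL19A rise seen in DMSO cells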); settings: S. cerevisiae RPL19A-GFP strain, flow cytometry fluorescence, 3 h; at 10 µM; stronger effect = lower value
# [2] = modulators of MEP2-GFP levels in yeast, primary screen, S. cerevisiae, multiplex flow cytometry (AID 1867;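 active means GFP response, as percent of the DMSO control, above the screen-wide mean plus 3 SD, about 139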;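 further: median GFP channel fluorescence of barcode-gated MEP2-GFP cells measured by flow cytometry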); settings: S. cerevisiae MEP2-GFP strain, 3 h, at 10 µM, stronger effect = higher value, 100% means same as DMSO wells
# [3] = modulators of CIT2-GFP expression in yeast, primary screen, S. cerevisiae, GFP fusion, multiplex flow cytometry (AID 1870;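 active means percent response above a set limit, the screen-wide mean plus 3 SD, cut at about 130% in these data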;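 further: barcoded CIT2-GFP strain pooled with four other GFP strains with rapamycin as positive control; median GFP fluorescence per well over plate mean of DMSO wells so 100% = DMSO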); settings: 3 h, at 10 µM, stronger effect = higher value
# [4] = modulators of LAP4-GFP expression in yeast, primary screen, S. cerevisiae, multiplex flow cytometry (AID 1873;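 active means GFP signal, as percent of the solvent control, above the screen mean plus 3 SD, about 149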); settings: 3 h, at 10 µM, stronger effect = higher value
# [5] = modulators of AGP1-GFP expression in yeast TOR pathway, primary screen, cell-based, multiplex flow cytometry, S. cerevisiae (AID 1887;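 active means GFP signal above the screen-wide mean plus 3 SD, that is over about 124.5% of the solvent control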;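 further: AGP1-GFP fusion strain of S. cerevisiae within a five-strain barcoded multiplex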); settings: 3 h, at 10 µM, stronger effect = higher value
# [6] = inhibitors of CD8+ T cell-vesicle binding, pilot screen, LFA-1/ICAM-1 modulator project, MLPCN validation set, flow cytometry (AID 2523;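 active means response below a set limit, under 55% cells CD8-positive and vesicle-bound, and CD8 cells' 90th-percentile brightness under 279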;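 on vesicle binding response: mean PE anti-B7-1 fluorescence of CD8+ cells relative to row control; 100% = QL9-loaded vesicles with DMSO vehicle in the same plate row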); settings: 2C mouse CD8+ T cells, at 7 µM, stronger effect = lower value; double positive events: measured here: CD8+/vesicle+ event percentage
# [7] = target: Integrin beta-1 (Homo sapiens) + Integrin alpha-4 (Homo sapiens) (UniProt P13612+P05556); assay: inhibition of HUTS-21 binding to VLA-4, pilot screen, VLA-4 allosteric modulator project, U937 cells, HUTS-21 mAb, flow cytometry, validation set (AID 2674;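 active means inhibition above 50%, about 3 SD of the validation set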;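 further: antibody binding induced by the VLA-4 ligand LDV present at three times its Kd; 0% = LDV ligand with antibody and no compound and 100% = antibody without LDV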); settings: HUTS-21 LIBS mAb binding, at 6.7 µM, stronger effect = higher value, binding induced by LDV ligand
# Chain of Integrin beta-1 (Homo sapiens) + Integrin alpha-4 (Homo sapiens) (P05556 whole entry, looked up): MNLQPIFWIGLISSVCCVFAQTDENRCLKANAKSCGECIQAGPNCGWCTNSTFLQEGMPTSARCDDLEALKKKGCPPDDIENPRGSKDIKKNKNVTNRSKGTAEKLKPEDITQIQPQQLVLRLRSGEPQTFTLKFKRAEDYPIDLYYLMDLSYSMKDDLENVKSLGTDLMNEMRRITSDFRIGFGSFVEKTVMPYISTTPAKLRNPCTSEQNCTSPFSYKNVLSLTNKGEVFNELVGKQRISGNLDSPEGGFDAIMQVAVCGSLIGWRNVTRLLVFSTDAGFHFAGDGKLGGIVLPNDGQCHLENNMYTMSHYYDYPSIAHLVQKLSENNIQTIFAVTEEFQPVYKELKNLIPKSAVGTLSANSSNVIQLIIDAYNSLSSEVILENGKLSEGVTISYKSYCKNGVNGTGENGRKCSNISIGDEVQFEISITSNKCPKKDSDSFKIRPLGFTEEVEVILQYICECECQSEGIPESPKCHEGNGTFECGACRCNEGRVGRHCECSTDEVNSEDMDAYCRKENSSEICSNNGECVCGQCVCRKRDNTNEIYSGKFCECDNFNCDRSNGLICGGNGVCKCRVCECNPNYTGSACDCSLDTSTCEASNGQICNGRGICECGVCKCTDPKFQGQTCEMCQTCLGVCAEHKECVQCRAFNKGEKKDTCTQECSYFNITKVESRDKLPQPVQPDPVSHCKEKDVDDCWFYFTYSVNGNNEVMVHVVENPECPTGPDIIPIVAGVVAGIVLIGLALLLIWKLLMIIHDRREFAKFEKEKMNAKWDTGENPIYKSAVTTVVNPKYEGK
# Chain of Integrin beta-1 (Homo sapiens) + Integrin alpha-4 (Homo sapiens) (P13612 whole entry, looked up): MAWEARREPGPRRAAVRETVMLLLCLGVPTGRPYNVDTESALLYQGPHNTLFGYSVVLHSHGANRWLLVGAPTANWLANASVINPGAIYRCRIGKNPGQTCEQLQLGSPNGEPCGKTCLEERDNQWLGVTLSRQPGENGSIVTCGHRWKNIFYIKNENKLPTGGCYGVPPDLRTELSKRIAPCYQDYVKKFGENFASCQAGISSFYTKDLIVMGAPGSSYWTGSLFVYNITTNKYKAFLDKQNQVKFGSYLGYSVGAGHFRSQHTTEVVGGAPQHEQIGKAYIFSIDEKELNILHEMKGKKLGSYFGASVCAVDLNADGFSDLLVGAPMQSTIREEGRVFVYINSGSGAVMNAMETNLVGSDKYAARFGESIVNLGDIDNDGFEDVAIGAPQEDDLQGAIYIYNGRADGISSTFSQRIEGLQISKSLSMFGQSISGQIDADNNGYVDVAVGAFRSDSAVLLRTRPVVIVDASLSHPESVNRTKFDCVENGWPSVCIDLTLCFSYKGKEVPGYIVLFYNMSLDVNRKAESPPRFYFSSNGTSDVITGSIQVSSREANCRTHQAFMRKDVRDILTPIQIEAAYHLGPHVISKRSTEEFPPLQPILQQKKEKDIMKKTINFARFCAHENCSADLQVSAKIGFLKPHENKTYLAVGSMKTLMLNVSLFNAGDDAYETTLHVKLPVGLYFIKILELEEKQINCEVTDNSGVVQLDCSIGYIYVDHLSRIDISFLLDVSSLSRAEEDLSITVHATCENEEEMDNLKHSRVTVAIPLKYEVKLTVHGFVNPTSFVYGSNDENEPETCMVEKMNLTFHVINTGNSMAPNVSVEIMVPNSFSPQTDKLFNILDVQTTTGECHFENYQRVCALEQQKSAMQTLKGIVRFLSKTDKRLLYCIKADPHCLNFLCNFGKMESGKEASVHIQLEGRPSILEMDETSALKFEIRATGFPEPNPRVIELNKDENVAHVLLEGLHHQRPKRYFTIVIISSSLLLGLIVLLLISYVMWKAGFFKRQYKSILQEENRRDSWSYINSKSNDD
# [8] = superoxide lowering in aged yeast cells, pilot screen, validation compound set (AID 2706;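 active means superoxide response below 65% of plate, a cut near 3 SD across the whole screen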;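 further: yeast exposed to compound for one week at 30 degrees C before staining; 100% = mean of all compound wells on the same plate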); settings: S. cerevisiae aging, superoxide DHE fluorescence; at 10 µM; stronger effect = lower value
# [9] = target: Beta-adrenergic receptor kinase 1 (Homo sapiens) (UniProt P25098); assay: GRK2 binders displacing RNA aptamer, biochemical, validation, human GRK2, bead flow cytometry (AID 488806;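 active means aptamer binding inhibition above 30%, about 3 SD of noise from non-fluorescent compounds; inactive means inhibition at or below 30%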); settings: bead-bound GRK2, FAM-aptamer displacement, at 10 µM, stronger effect = higher value
# Chain of Beta-adrenergic receptor kinase 1 (Homo sapiens) (P25098 whole entry, looked up): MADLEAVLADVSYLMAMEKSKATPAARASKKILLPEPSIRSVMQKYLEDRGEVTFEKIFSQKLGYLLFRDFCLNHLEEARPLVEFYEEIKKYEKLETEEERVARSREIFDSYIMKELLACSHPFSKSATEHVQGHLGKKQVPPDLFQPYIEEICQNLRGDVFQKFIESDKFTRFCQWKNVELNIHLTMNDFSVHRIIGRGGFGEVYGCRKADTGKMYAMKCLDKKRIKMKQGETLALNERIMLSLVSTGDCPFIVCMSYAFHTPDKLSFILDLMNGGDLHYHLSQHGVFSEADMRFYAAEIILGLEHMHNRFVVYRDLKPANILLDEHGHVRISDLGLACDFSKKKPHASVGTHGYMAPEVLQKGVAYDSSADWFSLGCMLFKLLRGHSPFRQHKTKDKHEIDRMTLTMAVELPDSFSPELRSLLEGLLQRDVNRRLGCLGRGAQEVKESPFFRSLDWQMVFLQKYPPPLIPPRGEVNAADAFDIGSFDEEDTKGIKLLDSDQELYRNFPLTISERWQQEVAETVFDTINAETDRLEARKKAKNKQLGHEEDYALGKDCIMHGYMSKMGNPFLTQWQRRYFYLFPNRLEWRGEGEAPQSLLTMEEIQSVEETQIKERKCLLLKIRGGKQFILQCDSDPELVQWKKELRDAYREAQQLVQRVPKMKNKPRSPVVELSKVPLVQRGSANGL
# [10] = target: Beta-2 adrenergic receptor (Homo sapiens) (UniProt P07550); assay: beta2AR agonists driving receptor internalization, pilot screen, cell-based, FAP fluorogen, flow cytometry, validation set (AID 504459;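 active means percent response above 42, roughly 3 SD of non-fluorescent test compounds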;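 further: agonist-driven loss of surface beta2AR via internalization measured by FAP dye flow cytometry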); settings: Am2.2-beta2AR cells, FAP surface receptor flow cytometry; at 10 µM; stronger effect = higher value
# Chain of Beta-2 adrenergic receptor (Homo sapiens) (P07550 whole entry, looked up): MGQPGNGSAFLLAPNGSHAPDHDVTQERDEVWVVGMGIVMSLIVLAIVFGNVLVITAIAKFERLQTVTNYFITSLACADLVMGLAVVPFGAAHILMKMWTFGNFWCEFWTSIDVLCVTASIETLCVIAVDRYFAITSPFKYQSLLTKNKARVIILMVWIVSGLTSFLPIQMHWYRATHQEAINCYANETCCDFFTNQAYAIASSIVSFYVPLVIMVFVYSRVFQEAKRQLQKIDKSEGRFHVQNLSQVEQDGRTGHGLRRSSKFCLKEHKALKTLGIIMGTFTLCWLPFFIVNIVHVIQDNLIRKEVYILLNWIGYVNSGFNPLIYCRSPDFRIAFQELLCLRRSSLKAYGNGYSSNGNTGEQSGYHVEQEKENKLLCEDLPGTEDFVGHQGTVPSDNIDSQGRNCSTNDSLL
# [11] = target: AP-2 complex subunit beta (Homo sapiens) (UniProt P63010); assay: inhibitors of arrestin peptide binding to AP2, pilot screen, biochemical, validation set, GST-AP2 beads, flow cytometry (AID 504541;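 active means inhibition above 54%, about 3 SD of non-fluorescent compounds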;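 further: AP2 carries R879A mutation and is captured from E. coli lysate; bead-bound FITC arrestin peptide fluorescence measuring arrestin peptide binding to AP2; 0% = DMSO wells and 100% = excess unlabeled arrestin peptide control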); settings: FITC arrestin peptide, at 10 µM, stronger effect = higher value, AP2 beta2 appendage fragment, R879A mutant
# Chain of AP-2 complex subunit beta (Homo sapiens) (P63010 whole entry, looked up, the tested form may be a part, one chain of several): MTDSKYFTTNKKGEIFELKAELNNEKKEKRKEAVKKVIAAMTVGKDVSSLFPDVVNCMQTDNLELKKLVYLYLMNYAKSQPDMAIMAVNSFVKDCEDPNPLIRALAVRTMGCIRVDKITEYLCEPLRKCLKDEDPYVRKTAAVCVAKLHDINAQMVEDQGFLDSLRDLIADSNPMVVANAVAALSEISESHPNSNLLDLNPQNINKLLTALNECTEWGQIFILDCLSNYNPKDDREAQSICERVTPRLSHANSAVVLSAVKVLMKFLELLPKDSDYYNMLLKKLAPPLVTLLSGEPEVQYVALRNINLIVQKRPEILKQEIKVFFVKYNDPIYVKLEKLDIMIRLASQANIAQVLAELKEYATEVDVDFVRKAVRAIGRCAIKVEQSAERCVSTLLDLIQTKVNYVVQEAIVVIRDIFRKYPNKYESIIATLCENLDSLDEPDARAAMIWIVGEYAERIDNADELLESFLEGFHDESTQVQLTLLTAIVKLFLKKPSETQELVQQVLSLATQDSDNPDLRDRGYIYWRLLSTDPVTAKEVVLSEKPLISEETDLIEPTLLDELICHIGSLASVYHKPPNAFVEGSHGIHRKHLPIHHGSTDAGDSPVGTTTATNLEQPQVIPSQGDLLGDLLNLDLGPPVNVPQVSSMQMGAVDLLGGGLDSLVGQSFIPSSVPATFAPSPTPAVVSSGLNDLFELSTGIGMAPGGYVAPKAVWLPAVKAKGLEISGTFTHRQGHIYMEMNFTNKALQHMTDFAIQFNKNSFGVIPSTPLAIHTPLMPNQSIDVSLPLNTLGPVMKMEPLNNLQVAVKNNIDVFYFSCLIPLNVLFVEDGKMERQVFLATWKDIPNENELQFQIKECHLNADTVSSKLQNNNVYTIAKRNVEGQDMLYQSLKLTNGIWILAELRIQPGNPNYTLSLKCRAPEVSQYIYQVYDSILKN
# [12] = yeast V-ATPase proton transport modulators, S. cerevisiae, pHLuorin, HTS validation (AID 504600; in the data active means response above about 15%;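 further: plate controls were DMSO for no effect and reference compound for full effect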); settings: S. cerevisiae pHLuorin cytosolic pH, at 10 µM, stronger effect = higher value
# [13] = tested on: anti-desmoglein-3 scFv antibody binding to human DSG3; assay: inhibitors of anti-DSG3 scFv binding to DSG3, pilot screen, biochemical, validation compound set, bead-based, flow cytometry (AID 588368); settings: Protein G beads, DSG3-Fc, scFv-GFP binding, at 10 µM, stronger effect = lower value;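 further: signal is the median channel fluorescence of bead-bound GFP antibody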
# [14] = inhibitors of fungal efflux pumps CDR1, CDR2, MDR1, pilot screen, validation compound set, multiplex, phenotypic (AID 588506;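 active means efflux inhibition above 0.42, the validation set average plus 4 SD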;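 further: Nile Red retained in cells so higher fluorescence means more efflux inhibition; 0 = negative control wells and 1 = enniatin B 25 µM full block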); settings: S. cerevisiae pump-expressing triplex, Nile Red efflux flow cytometry; at 10 µM; stronger effect = higher value; the pumps come from Candida albicans
# [15] = target: ATP-binding cassette sub-family B member 6 (Homo sapiens) (UniProt Q9NP58); assay: ABCB6 transporter inhibitors, pilot screen, K562-ABCB6 cells, flow cytometry, validation set (AID 588550;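 active means inhibition above the screen-wide mean plus 3 SD, about 51%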;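 further: 0% = DMSO wells and 100% = benzethonium chloride 70 µM positive control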); settings: K562-ABCB6 porphyrin accumulation, 1 h, at 10 µM, stronger effect = higher value
# Chain of ATP-binding cassette sub-family B member 6 (Homo sapiens) (Q9NP58 whole entry, looked up): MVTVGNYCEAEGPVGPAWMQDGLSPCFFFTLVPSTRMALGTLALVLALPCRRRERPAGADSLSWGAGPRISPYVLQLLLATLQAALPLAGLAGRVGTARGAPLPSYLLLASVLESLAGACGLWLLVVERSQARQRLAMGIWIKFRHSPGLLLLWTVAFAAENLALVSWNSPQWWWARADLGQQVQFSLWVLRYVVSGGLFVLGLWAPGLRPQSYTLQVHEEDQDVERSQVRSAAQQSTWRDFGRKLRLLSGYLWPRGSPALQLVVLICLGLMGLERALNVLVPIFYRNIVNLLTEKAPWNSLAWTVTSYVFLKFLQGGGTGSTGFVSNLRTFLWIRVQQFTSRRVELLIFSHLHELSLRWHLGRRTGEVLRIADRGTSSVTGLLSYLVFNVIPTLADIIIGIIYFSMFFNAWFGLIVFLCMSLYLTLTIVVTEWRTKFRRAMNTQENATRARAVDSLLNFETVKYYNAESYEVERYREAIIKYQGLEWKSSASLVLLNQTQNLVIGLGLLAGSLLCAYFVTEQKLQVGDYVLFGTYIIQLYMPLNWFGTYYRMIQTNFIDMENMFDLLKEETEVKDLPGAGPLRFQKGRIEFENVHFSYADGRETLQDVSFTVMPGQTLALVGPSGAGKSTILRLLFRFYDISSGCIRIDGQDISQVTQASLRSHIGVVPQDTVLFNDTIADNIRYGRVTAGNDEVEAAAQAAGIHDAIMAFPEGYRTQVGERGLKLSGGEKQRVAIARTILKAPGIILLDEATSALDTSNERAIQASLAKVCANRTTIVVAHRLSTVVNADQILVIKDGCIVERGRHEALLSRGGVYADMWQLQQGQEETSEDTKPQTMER
# [16] = promoters of myeloid differentiation in arrested cells, primary screen, cell-based, GFP/MAC1 double positive, flow cytometry, validation set (AID 588685;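 active means differentiation response of at least 50%, scaled between solvent and reference control, from cells with both markers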;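 further: compound exposure lasts four days before antibody staining and flow analysis; 0% = DMSO wells and 100% = 5 µM fulvestrant positive control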); settings: ER-HoxA9 marrow cells, stronger effect = higher value, normalized: vehicle 0, fulvestrant 100
Structure (SMILES),percent of DMSO control GFP [1],GFP response vs DMSO [2],percent response of DMSO control [3],GFP response vs DMSO [4],"GFP response, % of DMSO [5]",double positive events [6],vesicle binding response [6],inhibition [7],superoxide response (% of plate) [8],aptamer binding inhibition [9],response [10],inhibition [11],response [12],binding (% of control) [13],efflux inhibition (fraction of control) [14],inhibition [15],differentiation response [16]
COCc1cc(=O)[nH]c(/N=C(\N)Nc2ccc(Oc3ccccc3)cc2)n1,96.9% (inactive),118% (inactive),83.4% (inactive),109% (inactive),97.8% (inactive),60.6%,216% (inactive),-1.79% (inactive),94.8% (inactive),2% (inactive),17.9% (inactive),-1.38% (inactive),-1.49% (inactive),99.3% (inactive),0.01 (inactive),12% (inactive),10.4% (inactive)
N/C(=N\OC(=O)c1cccc(Br)c1)c1ccncc1,103% (inactive),105% (inactive),106% (inactive),111% (inactive),94.2% (inactive),62.9%,166% (inactive),9.63% (inactive),106% (inactive),-2% (inactive),-7.41% (inactive),43.1% (inactive),4.2% (inactive),100% (inactive),-0.115 (inactive),8% (inactive),-4.57% (inactive)
CCCCCCC(=O)N(O)C1CC(=O)N(Cc2ccccc2)C1=O (stereo not drawn),106% (inactive),101% (inactive),107% (inactive),94% (inactive),101% (inactive),59.7%,191% (inactive),-0.45% (inactive),103% (inactive),1% (inactive),-3.98% (inactive),6.86% (inactive),0.52% (inactive),100% (inactive),-0.01 (inactive),9% (inactive),-4.64% (inactive)
C=CC1=C(C(=O)O)N2C(=O)C(NC(=O)Cc3ccccc3)C2SC1 (stereo not drawn),101% (inactive),103% (inactive),105% (inactive),82.8% (inactive),100% (inactive),62%,134% (inactive),13.2% (inactive),96.1% (inactive),86% (active),0.41% (inactive),15.3% (inactive),1.11% (inactive),101% (inactive),0.01 (inactive),7% (inactive),-31.2% (inactive)
O=C(O)[C@H](Cc1ccccc1)NC(=O)N1CCC(Cc2ccccc2)CC1,104% (inactive),102% (inactive),96% (inactive),100% (inactive),99.9% (inactive),67%,122% (inactive),-0.31% (inactive),108% (inactive),-6% (inactive),9.92% (inactive),4.86% (inactive),0.86% (inactive),99.5% (inactive),-0.18 (inactive),6% (inactive),-5.68% (inactive)
OC12CCCCC1C(c1ccc3c(c1)OCO3)N(Cc1cccc(F)c1)CC2 (stereo not drawn),103% (inactive),90.9% (inactive),113% (inactive),94% (inactive),101% (inactive),61.7%,234% (inactive),-5.64% (inactive),97.9% (inactive),3% (inactive),-6.32% (inactive),7.03% (inactive),-0.75% (inactive),104% (inactive),-0.01 (inactive),0% (inactive),-10.5% (inactive)
O=C(c1cccnc1)N1N=C(C2CC2)CC1(O)C(F)(F)F (stereo not drawn),99.1% (inactive),104% (inactive),93.9% (inactive),115% (inactive),104% (inactive),60.4%,353% (inactive),-7.25% (inactive),106% (inactive),2% (inactive),-5.28% (inactive),2.62% (inactive),-0.29% (inactive),101% (inactive),-0.1 (inactive),10% (inactive),-28% (inactive)
Cc1ccc(C2CC(=O)C(C=NCCN3CCN(CC(=O)Nc4cc(C)cc(C)c4)CC3)=C(O)C2)cc1 (stereo not drawn),103% (inactive),103% (inactive),97.6% (inactive),108% (inactive),105% (inactive),60.5%,196% (inactive),-17.2% (inactive),102% (inactive),-3% (inactive),-1.95% (inactive),-1.73% (inactive),-0.35% (inactive),103% (inactive),-0.05 (inactive),13% (inactive),-16.3% (inactive)
O=C(/C=C/c1ccc2c(c1)OCO2)NCc1ccc(F)cc1,101% (inactive),106% (inactive),95.4% (inactive),108% (inactive),99.7% (inactive),60.1%,130% (inactive),-3.57% (inactive),108% (inactive),2% (inactive),-3.87% (inactive),55.2% (active),-3% (inactive),98.4% (inactive),0.08 (inactive),2% (inactive),15.9% (inactive)
OC(CCN1CCCC1)(c1ccccc1)C1CCCCC1 (stereo not drawn),87.3% (inactive),134% (inactive),102% (inactive),80.9% (inactive),89.4% (inactive),63.6%,284% (inactive),0.64% (inactive),93.8% (inactive),-1% (inactive),6.72% (inactive),34.9% (inactive),-6.1% (inactive),97.4% (inactive),0.12 (inactive),109% (active),-4.91% (inactive)
OCC(O)CN1CCN(c2ccccc2)CC1 (stereo not drawn),99.3% (inactive),103% (inactive),90.5% (inactive),103% (inactive),102% (inactive),59.4%,145% (inactive),9.1% (inactive),99.2% (inactive),7% (inactive),-29.2% (inactive),-3.7% (inactive),-24.2% (inactive),96.2% (inactive),-0.04 (inactive),9% (inactive),11.8% (inactive)
O=C(CCCN1C(=O)/C(=C\c2cccs2)SC1=S)Nc1ccccn1,103% (inactive),99.7% (inactive),92.4% (inactive),99.1% (inactive),96.8% (inactive),61.7%,154% (inactive),-2.43% (inactive),115% (inactive),2% (inactive),-9.49% (inactive),-9.99% (inactive),-5.78% (inactive),94% (inactive),0.35 (inactive),-5% (inactive),-7.5% (inactive)
CC(C)(CO)CNC(=O)CC1C(=O)NCCN1CC(c1ccccc1)c1ccccc1 (stereo not drawn),97.8% (inactive),106% (inactive),86.3% (inactive),114% (inactive),96% (inactive),65.3%,7860% (inactive),3.67% (inactive),115% (inactive),-1% (inactive),-3.26% (inactive),-0.19% (inactive),0.18% (inactive),99.5% (inactive),0.05 (inactive),7% (inactive),-8.8% (inactive)
O=C(O)C(O)c1ccccc1 (stereo not drawn),101% (inactive),95.6% (inactive),105% (inactive),99.1% (inactive),102% (inactive),53.8%,90.5% (inactive),-6.45% (inactive),96.6% (inactive),5% (inactive),3.86% (inactive),-5.56% (inactive),1.56% (inactive),104% (inactive),-0.12 (inactive),12% (inactive),-3.11% (inactive)
